Results with a measured potency or affinity are listed apart.
Biological target: KSHV LANA C-terminal domain (residues 932-1162) binding to LBS DNA (UniProt O40947)
Experiment: KSHV LANA DNA-binding disruption – biochemical, fluorescence polarization, cherry-picked samples, dose response (AID 504725)
Settings: MBP-C-LANA / FAM-LBS DNA fluorescence polarization, percent change from plate compound-well median; series mostly up to 35 µM; activity change, negative = inhibition: at the top concentration; call rule not given here

Activity change, negative = inhibition, inactive:
Cc1cc2nc(SCCN3CCOCC3)[nH]c2cc1C 1.27%, O=C(CN(Cc1ccccc1F)C(=O)c1csnn1)NCc1ccc2c(c1)OCO2 1.89%, COc1ccc(OC)c(NC(=O)c2nnn(Cc3ccc(Br)cc3F)c2N)c1 2.03%, O=C(Cn1ncc(N2CCCC2)c(Cl)c1=O)c1ccc(Cl)cc1 -0.085%, S=c1c2c(nc3nc[nH]n13)CCC2 -0.257%, CN(c1ccc(OCC(=O)OCC(=O)c2c(N)n(C)c(=O)n(C)c2=O)cc1)S(=O)(=O)c1ccc2ccccc2c1 1.36%, N=c1ccn(Cc2ccc(Cl)cc2)cc1 -0.38%, CN1CCc2c(sc(NC(=O)c3ccc4ccccc4c3)c2C(N)=O)C1 6.69%, Oc1ccc(-c2nc3ccccn3c2NCc2ccco2)cc1 0.047%, COc1c2c(nc3occc13)C(CCC(C)(C)O)(OC)C(O)CC2 (stereo not given) -3.02%, CCN(CC)C(=O)C1c2ccccc2Oc2ccccc21 -2.59%, CC(C)c1ccc(NC(=O)Cn2c(=O)oc3cccnc32)cc1 1.09%, O=C(COC(=O)c1ccc([N+](=O)[O-])o1)NCCCc1ccccc1 -6.75%, COc1ccc(C(=O)OCC(=O)NC2CC2)cc1S(=O)(=O)Nc1ccc(C)cc1 2.49%, COC(=O)c1ccccc1OCC(=O)N1CCN(c2ccc(Cl)cc2)CC1 0.64%, COc1ccc2[nH]c3c(C)c4cc[n+](C)cc4c(C)c3c2c1 128%, CCN(CC)C(=S)SC1CCCCN(C(=O)c2ccccc2)C1=O (stereo not given) 0.524%, COC(=O)C1CCN(C(=O)COC(=O)Cc2c[nH]c3ccccc23)CC1 -0.8%, CCc1ccc(C2CC(c3cccc(Cl)c3)n3nc(N)nc3N2)cc1 (stereo not given) 2.28%, COc1ccc(OC2CCN(S(=O)(=O)c3ccc(OC)cc3)CC2)cc1 -1.17%

— PubChem BioAssay AID504725 (Broad Institute, 2011)
